Results filed as inconclusive are left out. Some compounds were tested as several samples or in several runs, with calls that do not always agree. Active and inactive are the calls of the source. How the source made its calls, unless noted: active means hit-call score of the fitted dose curve at least 0.9, where 1 is the maximum; inactive means score below 0.9.
Tests used:
[1] = read-out: solute carrier (SLC22A1), SLC22A1 (gene 6580); assay: LTEA_HepaRG_SLC22A1: Life Technologies and Expression Analysis (LTEA) Assay for solute carrier (SLC22A1) using HepaRG (AID 2283524); conditions: mRNA level, 48 h; actives raise or lower the signal
Outline: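 Differentiated human HepaRG cells in serum-free induction medium, exposed 48 h in duplicate to 8-point half-log series from 100 µM top in 0.5% DMSO. SLC22A1 mRNA by TaqMan qRT-PCR normalized to ACTB, GAPDH, POLR2A; bidirectional fit versus DMSO.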

[2] = read-out: Pyruvate Dehydrogenase Kinase 4 (PDK4), PDK4 (gene 5166); assay: LTEA_HepaRG_PDK4: Life Technologies and Expression Analysis (LTEA) Assay for Pyruvate Dehydrogenase Kinase 4 (PDK4) using HepaRG (AID 2283525); conditions: mRNA level, 48 h; actives raise or lower the signal
Outline: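 HepaRG cells plated 48 h, then switched to serum-free induction medium and exposed in duplicate for 48 h to 8 half-log concentrations from 100 uM in 0.5% DMSO. PDK4 mRNA measured by qRT-PCR, normalized to ACTB, GAPDH and POLR2A; bidirectional fit versus DMSO.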

[3] = read-out: Nuclear factor erythroid 2-related factor 2 (Homo sapiens) (UniProt Q16236); assay: LTEA_HepaRG_NFE2L2: Life Technologies and Expression Analysis (LTEA) Assay for Nuclear factor erythroid 2-related factor 2 (NFE2L2) Transcription Factor using HepaRG (AID 2283527); conditions: mRNA level, 48 h; actives raise or lower the signal
Outline: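 Differentiated human HepaRG cells, serum-free induction medium, exposed 48 h in duplicate to eight half-log concentrations up to 100 uM in 0.5% DMSO. NFE2L2 mRNA by Fluidigm TaqMan qRT-PCR, normalised to ACTB, GAPDH, POLR2A; bidirectional change versus DMSO.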

[4] = read-out: Signal transducer and activator of transcription 3 (Homo sapiens) (UniProt P40763); assay: LTEA_HepaRG_STAT3: Life Technologies and Expression Analysis (LTEA) Assay for Signal transducer and activator of transcription (STAT3) using HepaRG (AID 2283529); conditions: mRNA level, 48 h; actives raise or lower the signal
Outline: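 Differentiated HepaRG cells, serum-free induction medium, dosed 48 h in duplicate, 8 half-log concentrations from 100 uM in 0.5% DMSO. STAT3 mRNA by qRT-PCR, normalised to ACTB, GAPDH, POLR2A; bidirectional fit versus DMSO.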

[5] = read-out: solute carrier (SLCO1B1), SLCO1B1 (gene 10599); assay: LTEA_HepaRG_SLCO1B1: Life Technologies and Expression Analysis (LTEA) Assay for solute carrier (SLCO1B1) using HepaRG (AID 2283530); conditions: mRNA level, 48 h; actives raise or lower the signal
Outline: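 HepaRG, serum-free induction medium, 48 h dosing, 8-pt half-log from 100 uM, 0.5% DMSO vehicle, duplicates. Readout: SLCO1B1 mRNA, qRT-PCR, ACTB/GAPDH/POLR2A normalization; up or down fit vs DMSO.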

[6] = read-out: sulfotransferase 2A1 (SULT2A1), SULT2A1 (gene 6822); assay: LTEA_HepaRG_SULT2A1: Life Technologies and Expression Analysis (LTEA) Assay for sulfotransferase 2A1 (SULT2A1) using HepaRG (AID 2283531); conditions: mRNA level, 48 h; actives raise or lower the signal
Outline: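 Transcript levels of SULT2A1, quantified by qRT-PCR and normalized to three housekeeping genes, serve as the readout. Human HepaRG cultures receive test chemicals for 48 h at up to 100 uM in half-log steps, with 0.5% DMSO vehicle.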

[7] = read-out: Transforming Growth Factor (TGFA), TGFA (gene 7039); assay: LTEA_HepaRG_TGFA: Life Technologies and Expression Analysis (LTEA) Assay for Transforming Growth Factor (TGFA) using HepaRG (AID 2283532); conditions: mRNA level, 48 h; actives raise or lower the signal
Outline: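 Differentiated HepaRG cells exposed 48 hours in serum-free induction medium, 0.5% DMSO vehicle, 8-point half-log series from 100 uM, in duplicate. TGFA mRNA by TaqMan qRT-PCR, normalised to ACTB, GAPDH, POLR2A; bidirectional fit versus DMSO.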

[8] = read-out: Transforming Growth Factor (TGFB1), TGFB1 (gene 7040); assay: LTEA_HepaRG_TGFB1: Life Technologies and Expression Analysis (LTEA) Assay for Transforming Growth Factor (TGFB1) Transporter using HepaRG (AID 2283533); conditions: mRNA level, 48 h; actives raise or lower the signal
Outline: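 HepaRG, 48 h post-plating, switched to serum-free induction medium; chemicals 100 uM top, half-log, 8 pts, 0.5% DMSO, dup; 48 h exposure; RNA → Fluidigm TaqMan qRT-PCR; norm ACTB/GAPDH/POLR2A; bidirectional fit vs DMSO.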

[9] = read-out: TIMP1, TIMP1 (gene 7076); assay: LTEA_HepaRG_TIMP1: Life Technologies and Expression Analysis (LTEA) Assay for TIMP1 using HepaRG (AID 2283534); conditions: mRNA level, 48 h; actives raise or lower the signal
Outline: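 Readout is TIMP1 mRNA level measured by qRT-PCR and normalized to three housekeeping genes. Human HepaRG cells were treated for 48 h in duplicate at eight concentrations up to 100 uM (0.5% DMSO); gain or loss fitted against DMSO.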

[10] = read-out: Tumor necrosis factor receptor 1 (TNFRSF1A), TNFRSF1A (gene 7132); assay: LTEA_HepaRG_TNFRSF1A: Life Technologies and Expression Analysis (LTEA) Assay for Tumor necrosis factor receptor 1 (TNFRSF1A) using HepaRG (AID 2283535); conditions: mRNA level, 48 h; actives raise or lower the signal
Outline: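 Read-out is TNFRSF1A transcript level by TaqMan qRT-PCR, normalized to three housekeeping genes, scored as gain or loss of signal versus 0.5% DMSO. Human HepaRG cells received test chemicals for 48 h at up to 100 uM (half-log series).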

[11] = read-out: Thyroid Hormone Responsive (THRSP), THRSP (gene 7069); assay: LTEA_HepaRG_THRSP: Life Technologies and Expression Analysis (LTEA) Assay for Thyroid Hormone Responsive (THRSP) using HepaRG (AID 2283536); conditions: mRNA level, 48 h; actives raise or lower the signal
Outline: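 Differentiated HepaRG cells treated 48 h in serum-free induction medium with 8 half-log concentrations up to 100 uM (0.5% DMSO), duplicates. THRSP mRNA by TaqMan qRT-PCR normalised to ACTB, GAPDH, POLR2A; bidirectional fit versus DMSO.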

[12] = read-out: UDP glucuronosyltransferase (UGT1A6), UGT1A6 (gene 54578); assay: LTEA_HepaRG_UGT1A6: Life Technologies and Expression Analysis (LTEA) Assay for UDP glucuronosyltransferase (UGT1A6) using HepaRG (AID 2283539); conditions: mRNA level, 48 h; actives raise or lower the signal
Outline: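 HepaRG, 48 h post-plating switch to serum-free induction medium; chemical 48 h, 100 uM top, half-log x8, duplicate, 0.5% DMSO. Phenobarbital 1mM induction control. UGT1A6 mRNA by TaqMan qRT-PCR; gain/loss fit vs DMSO.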

[13] = read-out: X-box binding protein 1 (XBP1), XBP1 (gene 7494); assay: LTEA_HepaRG_XBP1: Life Technologies and Expression Analysis (LTEA) Assay for X-box binding protein 1 (XBP1) using HepaRG (AID 2283540); conditions: mRNA level, 48 h; actives raise or lower the signal
Outline: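 Transcript levels of XBP1, measured by qRT-PCR and normalised to three housekeeping genes, were fitted bidirectionally relative to 0.5% DMSO controls. Human HepaRG cells received eight-point half-log dilutions from 100 uM for 48 h.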

[14] = LTEA_HepaRG_LDH_cytotoxicity: Cytotoxicity Assessment in the Life Technologies and Expression Analysis (LTEA) Assay (AID 2283563; active means hit-call score of the fitted dose curve at least 0.9, where 1 is the maximum;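 on AC50: LDH activity released into spent culture medium as a marker of cell death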)
Outline: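 Cells were thawed and plated for 48 h. Medium was then replaced with serum-free induction medium. Chemicals (8 half-log points, maximum 100 uM, 0.5% DMSO) were added in duplicate for 48 h, after which spent medium was assayed for LDH.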

[15] = target: Cellular tumor antigen p53 (Homo sapiens) (UniProt P04637); assay: TOX21_p53_BLA_p2_ratio: Tox21 HCT-116 p53 Agonism Beta-lactamase Assay, Ratio, Phase 2 (AID 2283592; active means hit-call score of the fitted dose curve at least 0.9, where 1 is the maximum)
Outline: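 HCT116 p53-bla; 4000 cells/well; 5 h pre-incubation; cpd in DMSO, 217-fold dilution; 16 h 37C/5% CO2; CCF4-AM 2 h RT; Ex 405, Em 460/530 ratio; DMSO = baseline; positive fitting direction.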

[16] = read-out: UDP glucuronosyltransferase (UGT1A1), UGT1A1 (gene 54658); assay: LTEA_HepaRG_UGT1A1: Life Technologies and Expression Analysis (LTEA) Assay for UDP glucuronosyltransferase (UGT1A1) using HepaRG (AID 2283538); conditions: mRNA level, 48 h; actives raise or lower the signal
Outline: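 Readout is UGT1A1 transcript level by qRT-PCR, normalized to three housekeeping genes, after 48 h chemical treatment of HepaRG cells. Concentrations ran from 100 uM down in half-log steps with 0.5% DMSO, and gain or loss relative to DMSO was fitted.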

Measured: AC50

Signal transducer and activator of transcription 3 (Homo sapiens), sequence (P40763 whole entry, looked up): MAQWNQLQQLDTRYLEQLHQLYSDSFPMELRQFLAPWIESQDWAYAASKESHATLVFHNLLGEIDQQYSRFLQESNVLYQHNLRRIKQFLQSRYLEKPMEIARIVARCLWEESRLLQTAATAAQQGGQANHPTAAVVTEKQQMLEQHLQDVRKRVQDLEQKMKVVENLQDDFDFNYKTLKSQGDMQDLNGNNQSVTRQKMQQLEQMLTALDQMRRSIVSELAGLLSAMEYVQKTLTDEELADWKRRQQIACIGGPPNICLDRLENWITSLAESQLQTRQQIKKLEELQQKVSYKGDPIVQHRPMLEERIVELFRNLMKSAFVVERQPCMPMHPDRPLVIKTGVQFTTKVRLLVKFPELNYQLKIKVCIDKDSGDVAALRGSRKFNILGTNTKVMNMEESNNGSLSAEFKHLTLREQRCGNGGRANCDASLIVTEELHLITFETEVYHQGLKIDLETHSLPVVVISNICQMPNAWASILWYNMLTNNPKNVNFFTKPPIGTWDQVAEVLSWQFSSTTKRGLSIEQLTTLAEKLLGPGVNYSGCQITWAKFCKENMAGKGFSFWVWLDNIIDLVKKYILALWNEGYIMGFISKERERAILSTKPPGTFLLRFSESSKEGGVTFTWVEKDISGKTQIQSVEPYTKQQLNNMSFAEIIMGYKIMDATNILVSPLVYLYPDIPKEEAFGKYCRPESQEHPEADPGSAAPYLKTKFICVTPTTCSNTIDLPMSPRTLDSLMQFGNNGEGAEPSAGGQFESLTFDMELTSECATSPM
Nuclear factor erythroid 2-related factor 2 (Homo sapiens), sequence (Q16236 whole entry, looked up): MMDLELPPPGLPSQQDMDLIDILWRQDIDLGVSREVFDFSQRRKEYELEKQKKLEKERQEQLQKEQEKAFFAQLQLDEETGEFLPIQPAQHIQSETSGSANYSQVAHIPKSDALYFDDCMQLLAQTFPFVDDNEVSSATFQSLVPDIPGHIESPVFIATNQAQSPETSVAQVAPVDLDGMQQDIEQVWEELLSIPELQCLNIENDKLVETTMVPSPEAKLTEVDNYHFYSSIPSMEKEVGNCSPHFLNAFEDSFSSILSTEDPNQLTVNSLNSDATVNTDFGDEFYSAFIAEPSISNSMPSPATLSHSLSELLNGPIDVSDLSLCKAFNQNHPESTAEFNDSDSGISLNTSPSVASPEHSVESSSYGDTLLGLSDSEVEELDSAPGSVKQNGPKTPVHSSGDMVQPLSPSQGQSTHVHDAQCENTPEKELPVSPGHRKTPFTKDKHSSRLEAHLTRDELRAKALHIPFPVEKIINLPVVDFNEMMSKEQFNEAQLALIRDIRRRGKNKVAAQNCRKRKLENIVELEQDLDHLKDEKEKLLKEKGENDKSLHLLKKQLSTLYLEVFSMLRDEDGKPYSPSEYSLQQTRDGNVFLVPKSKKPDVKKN
Cellular tumor antigen p53 (Homo sapiens), sequence (P04637 whole entry, looked up): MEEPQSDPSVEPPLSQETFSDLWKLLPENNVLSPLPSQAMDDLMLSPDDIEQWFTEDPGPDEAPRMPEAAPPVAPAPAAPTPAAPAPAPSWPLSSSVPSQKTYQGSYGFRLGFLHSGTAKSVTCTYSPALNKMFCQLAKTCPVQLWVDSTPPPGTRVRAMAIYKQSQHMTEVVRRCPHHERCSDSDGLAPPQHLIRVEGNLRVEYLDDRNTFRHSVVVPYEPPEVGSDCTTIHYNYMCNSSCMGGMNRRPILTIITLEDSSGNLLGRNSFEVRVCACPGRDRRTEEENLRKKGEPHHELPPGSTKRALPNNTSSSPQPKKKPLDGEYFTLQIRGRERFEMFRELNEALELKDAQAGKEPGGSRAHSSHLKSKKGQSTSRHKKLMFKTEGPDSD

CC[C@H](C)[C@H]1O[C@]2(C=C[C@@H]1C)C[C@@H]1C[C@@H](C/C=C(\C)[C@@H](O[C@H]3C[C@H](OC)[C@@H](O[C@H]4C[C@H](OC)[C@@H](O)[C@H](C)O4)[C@H](C)O3)[C@@H](C)/C=C/C=C3\CO[C@@H]4[C@H](O)C(C)=C[C@@H](C(=O)O1)[C@]34O)O2 (tested in a mixture with another compound)
inactive: [11] | [13] | [15]
active: [1] 9.94 µM | [2] 16.3 µM | [3] 14 µM | [4] 46 µM | [5] 15.2 µM | [6] 8.58 µM | [7] 13.9 µM | [8] 55.3 µM | [9] 11.7 µM | [10] 51.4 µM | [12] 18.6 µM | [14] 22.1 µM | [15] 17.6 µM

CCc1ccc(C(=O)NN(C(=O)c2cc(C)cc(C)c2)C(C)(C)C)cc1
active: [11] 21.5 µM | [16] 12.3 µM | [14] 81.9 µM
inactive: all other assays above

O=[N+]([O-])c1c(Cl)c(Cl)c(Cl)c(Cl)c1Cl
active: [16] 17.2 µM
inactive: all other assays above

— PubChem BioAssay (EPA / NIEHS)
